According to PubChem BioAssay AID588849 (Broad Institute, 2011):
Results with a measured potency or affinity are listed apart.

Biological target: CAAX prenyl protease 2 (Homo sapiens) (UniProt Q9Y256)
Assay: inhibition of Ras-converting CAAX protease Rce1 – biochemical, yeast membranes, quenched-peptide fluorescence, cherry-pick, dose response (AID 588849)
Settings: yeast membrane fractions expressing human Rce1, quenched-peptide fluorescence, 4 h; series mostly up to 10 µM; activity change, negative = inhibition: at the top concentration; call rule not given here

CAAX prenyl protease 2 (Homo sapiens), sequence (Q9Y256 whole entry, looked up): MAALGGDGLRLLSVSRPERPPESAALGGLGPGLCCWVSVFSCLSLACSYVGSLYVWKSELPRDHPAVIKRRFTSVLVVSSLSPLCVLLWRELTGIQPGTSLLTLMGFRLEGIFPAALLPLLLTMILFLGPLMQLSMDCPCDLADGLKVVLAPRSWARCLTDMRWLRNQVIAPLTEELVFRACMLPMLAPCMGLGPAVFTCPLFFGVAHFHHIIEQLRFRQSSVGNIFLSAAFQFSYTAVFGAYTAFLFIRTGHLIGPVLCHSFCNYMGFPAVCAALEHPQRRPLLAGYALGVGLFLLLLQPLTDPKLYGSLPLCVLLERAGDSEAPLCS

Activity change, negative = inhibition, inactive:
Cc1nc(N2CCOCC2)c2c(C)c(C(=O)Nc3ccc(C(F)(F)F)cc3)sc2n1 -9.73%, COC(C/C=C/[C@H](O)[C@@H](C)OCc1ccccc1)OC 15.6%, Nc1c(C(=O)NCc2ccccc2)sc2nc(N3CCOCC3)c3c(c12)CCCC3 50.9%, COc1ccc(Cl)cc1C(=O)Nc1ccc2c(c1)OCO2 -7.6%, CCN(CC)CCN(C(=O)c1cc2ccccc2cc1OC)c1nc2ccc(F)cc2s1 -25.1%, NC(=O)CCCn1c(C(=O)c2cc(Cl)c(N)c(Cl)c2)c2ccc(C(F)(F)F)cc2[n+]1[O-] -4.43%, Cc1nc(SC(C(=O)c2ccccc2)c2ccccc2)nc2ccccc12 (configuration not stated) -3.28%, Cc1ccc(C(=O)N/C(=C/c2ccco2)C(=O)Nc2cccc(C(=O)O)c2)cc1 4.83%, Cc1nc2c(C)cccn2c(=O)c1NC(=O)COc1ccccc1 -3.68%, COc1ccc(C2Nc3ccccc3C(=O)N2Cc2ccccc2)cc1COc1ccccn1 (configuration not stated) 63.7%, c1ccc(-n2nnnc2SCc2cn3cccnc3n2)cc1 -12.3%, CC1(C)CC2CC(C)(CN2S(=O)(=O)c2ccc(N)cc2)C1 (configuration not stated) -9.72%, Cc1cc(NS(=O)(=O)c2ccccc2)c([N+](=O)[O-])cc1C -16.3%, COc1ccc(C(CNC(=O)COc2cc(C)c(Cl)c(C)c2)N2CCCCC2)cc1 (configuration not stated) -12.7%, CCOC(=O)[C@@H]1[C@H]2COc3ccc(Br)cc3[C@@H]2N2C(=O)N(c3cccc(Cl)c3)C(=O)[C@]12C 2.86%, COc1ccccc1-n1c(-c2ccccc2)c[nH]c1=S -13.2%, CC(=O)c1ccc(-c2ccc(C(=O)N3CCC(C(N)=O)CC3)o2)cc1 -2.63%
